Nrf2 block: Nrf2 pathway inhibition; Potency, µM (highest dose often 46 µM), inactives show top-dose activity change, negative = inhibition, usual class: inhibitors; actives 2.1% (n = 360,000); A549 ARE-Fluc reporter, luciferase luminescence, 18-24 h; note: % is set by controls: 0 for no effect and ±100 for the full control effect; nearly all actives have a fitted effect of over 60% in size
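A549 ARE_Fluc cells (5000/well, 5% FBS OPTI-MEM) pre-incubated 2 h, then treated with compounds 18-24 h at 37C/5% CO2 in concentration-response. CellTiter-Fluor viability read first; BugLite luciferase luminescence after 15 min at room temperature gives Nrf2 activity.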
A549 tox: A549 cytotoxicity, counter-screen for Nrf2 inhibitors. A549 ARE-Fluc cells, CellTiter-Fluor viability, 18-24 h. Potency, µM (doses to about 46 µM), for inactives: at the highest dose activity change, negative = cytotoxicity, actives largely listed as inhibitors. actives 0.16% (n = 390,000); note: % is set by controls: 0 for no effect and ±100 for the full control effect
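A549 ARE_Fluc cells in 5% FBS OPTI-MEM were exposed to compounds in concentration-response for 18-24 h at 37 deg C. Viability was read by CellTiter-Fluor fluorescence (Ex 405/Em 525) after 30 min, before the luciferase read.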
ATXN viability: cell viability loss in ATXN counter-screen; S2 cells (HEK-293 line with an ATXN2-luciferase reporter) viability, CellTiter-Fluor protease fluorescence, 24 h; Potency, µM (highest dose often 56.7 µM), usual class: cytotoxic; actives 0.49% (n = 400,000); AID 651635; note: nearly all actives have a fitted effect of over 40% in size
ATXN2 expr inh: inhibitors of ATXN2 expression; HEK-293 ATXN2-luciferase reporter, luminescence, 24 h; Potency, µM (series often up to 57 µM), for the others: at the highest dose activity change, negative = inhibition, actives largely listed as inhibitors; actives 0.72% (n = 360,000); AID 1745845; note: % is set by controls: 0 for no effect and ±100 for the full control effect; nearly all actives have a fitted effect of over 55% in size
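qHTS (up to 57 uM final) was run with 24 h compound exposure of reporter cells at 37 °C. Each well was multiplexed: SteadyGlo luminescence measured ATXN2-luciferase expression after a fluorogenic Gly-Phe-AFC viability readout (25 uM final).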
Nrf2 activator: Nrf2 pathway activation; AREc32 ARE-luciferase reporter (MCF7-derived line), luminescence, 24 h; Potency, µM (series often up to 46.1 µM), without a hit: at the highest dose activation, most hits filed as activators; actives 0.31% (n = 410,000); note: % of control where 0% means no effect; nearly all actives have a fitted effect of over 65% in size
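Nrf2 activation is followed as ARE-luciferase induction in the AREc32 line after one day of compound treatment; luminescence is read with Steady-Glo.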
* = called active by the depositor; i = inactive; ? = inconclusive; nt = no result shown; ! = not active in a repeat. The list is not random: actives were taken first. Their share in the collection is about 2.9%. Calls come from the whole dose curve; as a rule, active = well fitted curve in the direction sought with a large enough effect; inconclusive = small, poorly fitted or top-dose-only effect, or another doubt; inactive = no such curve, though single readings can be large; an effect the other way counts as inactive or inconclusive. Potency is the fitted concentration of half-maximal effect.

SMILES	Nrf2 block	A549 tox	ATXN viability	ATXN2 expr inh	Nrf2 activator
COc1ccc(NC(=O)c2ccco2)cc1NC(=O)c1ccc(C)c(C)c1	-2%	-15%	?	-2%	9%
CN(C)S(=O)(=O)c1ccc(C(=O)Nc2nc(-c3cc4ccccc4o3)cs2)cc1	6.5µM*	-18%	i	-27%	0%
COC(=O)Cn1c(C2CC(=O)N(c3c(C)cccc3C)C2)nc2ccccc21 (stereo unspecified)	11%	-3%	i	0%	1%
CCOc1ccc(N(C)S(=O)(=O)c2cc(-c3cc(C)no3)ccc2CC)cc1	-26%	20%	i	?	0%
CCN(Cc1ccccc1)C(=O)C1CCN(S(=O)(=O)c2ccc3c(c2)CCCN3C(C)=O)CC1	nt	7%	i	-9%	-1%
COc1cc2c(cc1OC)CN(C(=O)CCCOc1ccc(Cl)cc1Cl)CC2	18µM*	-20%	i	-35%	1%
O=C(Nc1ccc(S(=O)(=O)N2CCOCC2)cc1)c1cc(Cl)ccc1NS(=O)(=O)c1ccc(Cl)s1	nt	nt	16µM*!	-12%	nt
CC1CCCCC12NC(=O)N(CC(=O)N1CCN(Cc3ccc(C#N)cc3)CC1)C2=O (stereo unspecified)	5.8µM*	0%	i	-35%	0%
Cn1c(CN2CCCCC2)nc2cc(NC(=O)c3cccc(Br)c3)ccc21	1.3µM*	-16%	?	?	-1%
CC1=CC(C)(C)Nc2ccc(OC(=O)CCN3C(=O)c4ccccc4C3=O)cc21	?	-9%	nt	25µM*	3%
COc1ccc(C(=O)Nc2ccc(S(=O)(=O)N(C)c3ccccc3)cc2)cc1	21µM*	-5%	i	-1%	5%
COc1ccc(OC)c(C2C(C(=O)c3cc4ccccc4o3)=C(O)C(=O)N2c2cc(C)on2)c1 (stereo unspecified)	?	12µM*	i	-2%	3%
Cc1cccc2sc(NNC(=O)c3ccc(S(=O)(=O)N4CCCC(C)C4)cc3)nc12 (stereo unspecified)	?	-21%	i	?	0%
O=C(/C=C/c1ccc(O)c([N+](=O)[O-])c1)c1ccc2ccccc2c1	-8%	0%	i	-19%	?
Cc1sc2nc(C3CC3)nc(SCC(=O)N3CCc4ccccc4C3)c2c1C	-24%	0%	?	-3%	9%
CCOC(=O)/C=C1\CN(Cc2cc(OC)c(OC)c(OC)c2)S(=O)(=O)c2ccc(C(F)(F)F)cc21	21µM*	0%	?	?	2%
CCCCOc1ccc(/C=C2/Sc3ccccc3C2=O)cc1	?	19%	i	87%	8%
Cc1cccc(NC(=O)CCC(=O)N/N=C/c2ccco2)c1	0%	8%	i	nt	23%
CCOc1ccc2nc(N/C(N)=N/C(=S)Nc3ccc(C)c(C)c3)nc(C)c2c1	23%	-1%	i	-16%	0%
Cc1cccn2c(=O)c3cc(C(=O)NCCN4CCOCC4)c(=N)n(CCN4CCOCC4)c3nc12	5%	-15%	i	0%	4%
Cc1cc(C(=O)Nc2ccccc2-c2nc(CNC(=O)c3ccc(F)cc3F)c(C)o2)c(C)o1	nt	nt	i	nt	nt
Cc1nnc(N2CCCC(C(=O)NCCc3ccccc3)C2)c2nn(-c3ccccc3)c(C)c12 (stereo unspecified)	-15%	?	13µM*	-25%	9%
COCCN1CCN(C(=O)c2cnn(-c3nccc(-c4ccco4)n3)c2C2CC2)CC1	nt	nt	i	nt	nt
CSc1ccc(C(=O)C2CCCN(C(=O)CCc3c(C)nn(C)c3C)C2)cc1 (stereo unspecified)	9.2µM*	-17%	i	-20%	0%
O=C(CN1CC(c2ccccc2)CC1=O)N/N=C/c1cc(Br)ccc1O (stereo unspecified)	?	-7%	i	14µM*	0%
CCc1ccc(NC(=O)N(CCN2CCOCC2)Cc2ccc3c(c2)CCCN3CC)cc1	?	16µM*	i	-6%	3%
Cc1cc2c(c(-c3cnccn3)c1)OC(CNC(=O)c1cc(C(C)C)[nH]n1)C2 (stereo unspecified)	nt	nt	i	nt	nt
COc1ccc(/C=N/NC(=O)CCSc2nc3ccccc3s2)cc1OC	?	?	i	-13%	0%
O=C(Nc1cccc(Oc2ccccc2)c1)c1ccc(-n2cncn2)c2ccoc12	nt	nt	6.3µM*	-24%	4%
